Legend:
[1] = system: Botulinum neurotoxin type F light chain protease (Clostridium botulinum); assay: Botulinum neurotoxin type F light chain protease inhibition, multiplex microsphere flow cytometry, validation set (AID 588459); details: multiplex microsphere protease substrate cleavage assay, at 10 µM, stronger effect = higher value
[2] = target: Botulinum neurotoxin type A (Clostridium botulinum) (UniProt P0DPI0); assay: BoNT/A light chain protease inhibitors, biochemical, multiplex microsphere flow cytometry, validation set (AID 588460); details: at 10 µM, stronger effect = higher value
[3] = target: Lethal factor (Bacillus anthracis) (UniProt P15917); assay: Lethal factor protease inhibitors, Bacillus anthracis, multiplex microsphere cleavage assay, validation set (AID 588461); details: flow cytometry, at 10 µM, stronger effect = higher value

Measured: inhibition

COCCOC(=O)C1=C(N)OC2=C(C(=O)CCC2)C1c1cccnc1 (stereo unspecified)
inactive: [1] -3.2% | [2] 0% | [3] -0.9%

COc1ccc(N2C(=O)C3CCCN3C2=O)cc1 (stereo unspecified)
inactive: [1] 1.8% | [2] 0.4% | [3] -0.1%

O=C(c1ccco1)N(CCC(c1ccccc1)c1ccco1)Cc1ccco1 (stereo unspecified)
inactive: [1] -0.1% | [2] -0.1% | [3] 3.5%

c1ccc(Cn2ncc3c(Nc4ccccc4)ncnc32)cc1
inactive: [1] 1.6% | [2] -1.4% | [3] -0.5%

CC(C)CN1CC(C(=O)O)CC1=O (stereo unspecified)
inactive: [1] 3.8% | [2] -1.3% | [3] 1.5%

O=C(OCC(O)C(O)COC(=O)c1ccccc1)c1ccccc1 (stereo unspecified)
inactive: [1] -0.4% | [2] 0.6% | [3] 2.1%

O=C(CC(C(=O)O)c1c[nH]c2ccccc12)c1ccccc1 (stereo unspecified)
inactive: [1] 0.3% | [2] 2% | [3] 6.4%

CCOC(=O)c1cnc2ccccc2c1NCCO
inactive: [1] -1.1% | [2] 0% | [3] 5.8%

COc1ccc(NS(=O)(=O)c2ccc(N)cc2)nn1
inactive: [1] 7.2% | [2] 2% | [3] -0.1%

COc1ccc(-c2coc3c(CN4CCOCC4)c(O)ccc3c2=O)cc1
inactive: [1] 2.6% | [2] 0.6% | [3] 4.1%

OCCN(Cc1nc(-c2ccc3c(c2)OCO3)no1)Cc1cccs1
inactive: [1] 2.4% | [2] 0.4% | [3] 2%

COc1ccc2cc(C3(C)NC(=O)NC3=O)ccc2c1 (stereo unspecified)
inactive: [1] -0.4% | [2] -0.4% | [3] 0.8%
